# Test results as given in PMC4336329 (PLoS ONE, 2015).
# Hit rate of the full screen: of about 310,000 compounds, about 14,000 (4.5%) showed an effect of 50% or more. The effect is printed as a negative number. Many of the other results were omitted from the sample, so strong results are more common in it than they were.
# Target: human ether-à-go-go-related gene (hERG) potassium channel (human, UniProt Q12809)
# Test: primary screen, population patch clamp on CHO cells stably expressing hERG; higher = less effect of the substance
# 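Note: peak tail current of the secondary pulse compared with the same well before compound.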
# Sequence of human ether-à-go-go-related gene (hERG) potassium channel (Q12809 whole entry, looked up): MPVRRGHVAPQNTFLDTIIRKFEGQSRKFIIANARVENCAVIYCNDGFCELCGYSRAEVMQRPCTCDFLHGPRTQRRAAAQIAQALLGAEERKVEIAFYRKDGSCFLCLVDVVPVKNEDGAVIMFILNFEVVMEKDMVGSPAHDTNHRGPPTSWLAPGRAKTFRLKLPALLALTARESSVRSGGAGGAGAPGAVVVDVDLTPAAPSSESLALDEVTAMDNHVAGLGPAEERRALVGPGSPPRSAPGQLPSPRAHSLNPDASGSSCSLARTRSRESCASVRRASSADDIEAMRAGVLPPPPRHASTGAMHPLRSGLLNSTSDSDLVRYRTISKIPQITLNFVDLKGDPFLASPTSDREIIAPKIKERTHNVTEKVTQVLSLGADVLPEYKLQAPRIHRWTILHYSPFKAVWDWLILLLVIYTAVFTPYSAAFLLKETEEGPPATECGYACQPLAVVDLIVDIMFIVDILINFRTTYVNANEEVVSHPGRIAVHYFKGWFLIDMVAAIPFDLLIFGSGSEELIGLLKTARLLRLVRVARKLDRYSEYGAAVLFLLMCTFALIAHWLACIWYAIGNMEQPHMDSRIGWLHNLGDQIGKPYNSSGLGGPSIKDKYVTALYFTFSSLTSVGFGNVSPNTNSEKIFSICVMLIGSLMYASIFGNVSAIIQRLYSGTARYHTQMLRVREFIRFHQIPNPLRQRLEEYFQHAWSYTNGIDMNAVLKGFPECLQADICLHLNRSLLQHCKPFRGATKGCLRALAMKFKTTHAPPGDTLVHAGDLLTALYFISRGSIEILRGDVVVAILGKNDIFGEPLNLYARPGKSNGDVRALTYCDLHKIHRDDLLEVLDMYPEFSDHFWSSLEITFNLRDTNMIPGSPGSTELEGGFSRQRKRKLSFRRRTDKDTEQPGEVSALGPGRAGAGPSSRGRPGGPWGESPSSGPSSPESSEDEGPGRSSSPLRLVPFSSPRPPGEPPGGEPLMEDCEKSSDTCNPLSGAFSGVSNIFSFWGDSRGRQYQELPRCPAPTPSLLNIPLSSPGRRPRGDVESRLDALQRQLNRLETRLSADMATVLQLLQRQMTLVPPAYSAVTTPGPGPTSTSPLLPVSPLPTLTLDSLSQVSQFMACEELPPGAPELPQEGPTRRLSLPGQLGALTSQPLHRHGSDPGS
row,SMILES,"hERG current change (%, negative = inhibition) at 10uM"
1,O=C(c1cccc2ccccc12)N1CCN=C1SCc1ccc([N+](=O)[O-])cc1,-10.7%
2,O=S1(=O)N=C(N(CCO)/N=C/c2ccc(Cl)cc2)c2ccccc21,4.3%
3,O=S(=O)(NCC1CCCO1)c1ccc(S(=O)(=O)N(Cc2ccc(F)cc2)C2CCCCC2)cc1 (stereo not drawn),-2.39%
4,CCOC(=O)c1ccc(NC(=O)COc2cc3oc(=O)c(CC(C)O)c(C)c3cc2Cl)cc1 (stereo not drawn),13.7%
5,CCCC(c1nnnn1CCOC)N1CCN(c2nc3ccccc3s2)CC1 (stereo not drawn),-66.2%
6,Cc1ccc(CNC(=O)C2CC3Cn4c(nc5ccccc54)C3N2C)o1 (stereo not drawn),-0.36%
7,COc1ccc(N(CC(=O)N2c3ccccc3CC2C)S(=O)(=O)c2c(C)nn(C)c2C)cc1 (stereo not drawn),-25.9%
8,CN=c1sc2ccccc2n1CC(O)c1ccccc1 (stereo not drawn),-21.4%
9,O=C(O)C1=C[C@@H](c2ccccc2)C[C@@H](OCCCCO)O1,8.4%
10,O=C(COc1ncnc2ccccc12)Nc1ccc(S(=O)(=O)N2CCOCC2)cc1,9.94%
11,CCN1CCN(c2ccc(S(=O)(=O)N3CCOCC3)cc2NC(=O)c2ccc(F)cc2Cl)CC1,-35.7%
12,COc1ccccc1-c1oc2ccccc2c1C#CCCCCO,22.6%
13,COC(=O)C1=C(C(=O)c2ccc(C)cc2)C(c2ccc(OC)c(OC)c2)n2nnnc2N1 (stereo not drawn),3.59%
14,Cc1ccc(S(=O)(=O)c2cn(Cc3ccc(F)cc3)c3cc4c(cc3c2=O)OCO4)cc1,-55%
15,CC/C(O)=C1\C(=O)CCCC1=NCCc1c(C)[nH]c2ccc(C)cc12,-14%
16,O=C(N/N=C/c1cccc2ccccc12)c1cccs1,20.7%
17,O=C(NNC(=S)Nc1ccccc1Cl)c1ccccc1,5.93%
18,CC(=O)Nc1ccc(N2C(=O)c3cccc4c(O)ccc(c34)C2=O)cc1,13.4%
19,CCN1CCN(c2nc(-c3ccccc3Cl)nc3ccccc23)CC1.Cl,-69.9%

row,SMILES,"hERG current change (%, negative = inhibition) at 10uM"
1,COc1cccc(C(c2nnnn2Cc2ccccc2)N2CCN(C(=O)c3ccco3)CC2)c1OC (stereo not drawn),-30.2%
2,CCn1c(COc2ccccc2OC)nnc1SCC#N,-3.43%
3,CN1CCN(c2ccc(S(=O)(=O)N3CCCCC3)cc2NC(=O)Cc2ccc(Cl)cc2)CC1,-72%
4,Br.CC(C)(C)c1ccc(C2=CSC3=NCCN23)cc1,-55.8%
5,Cc1ccc(C(=O)NCc2ccccn2)cc1S(=O)(=O)N1CCOCC1,8.99%
6,c1ccc2nc3c(nc2c1)[nH]c1ccccc13,-15%
7,CCN(CC)CCNC(=S)Nc1ccc2nc(N3CCCC3)cc(C)c2c1,-8.93%
8,COc1cc(CNC(=O)C2CC2)ccc1OCc1ccccc1,-11.8%
9,NC(=O)c1ccc(CN2CCC(Cc3ccccc3)CC2)cc1,-57.1%
10,O=C(Nc1cccc(C(=O)O)c1)/C(=C/c1ccc2c(c1)OCO2)NC(=O)c1cccc(Br)c1,7.35%
11,COc1cc2c(cc1OC)-c1nnc(-c3ccco3)n1C1(CCCC1)C2,-8.01%
12,O=C(NC(=S)Nc1cccc(-c2ccc(CO)o2)c1)c1cccs1,23.7%
13,CN1CCN(S(=O)(=O)c2ccc(N(C)Cc3ccc(OC(F)F)cc3)c([N+](=O)[O-])c2)CC1,-60.8%
14,CC(C)Cn1c(N)c(C(=O)CSc2nnnn2C)c(=O)n(C)c1=O,4.91%
15,COc1ccc(NC(=O)CC2(CC(=O)O)CCCC2)cn1,16.7%
16,CC(C)(C)c1ccc(C(=O)Nc2cccc3ncccc23)cc1,-2.82%
17,O=C(CCCc1ccccc1)Nc1ccc(Br)cc1F,14.4%
18,Cc1ccc(OCC(=O)NNC(=O)C2CCN(c3ncccn3)CC2)cc1,-18.6%
19,COc1ccccc1N1CCN(CC(O)c2ccc3cc[nH]c3c2)CC1 (stereo not drawn),-69.3%

row,SMILES,"hERG current change (%, negative = inhibition) at 10uM"
1,CC(=O)c1ccc(NC(=O)c2ccc(COc3ccccc3[N+](=O)[O-])o2)cc1,-8.46%
2,Cc1ccc(-c2nnc(N3CCOCC3)c3ccccc23)cc1S(N)(=O)=O,17.3%
3,O=C(Nc1cc(-c2ccccc2)sc1C(=O)O)c1cccc(F)c1,33.5%
4,Nc1ccc(C(=O)Oc2ccc([N+](=O)[O-])cc2)cc1,10.9%
5,O=C1N(Cc2cccc(Cl)c2)C[C@@H]2C[C@@H](c3ccsc3)N3CCC[C@@]123,-60.1%
6,O=C(c1ccco1)N1CCN(Cc2cccc(F)c2)CC1,-0.928%
7,COc1ccc(C(CNC(=O)c2cccc(S(=O)(=O)NCc3ccccc3)c2)N2CCOCC2)cc1 (stereo not drawn),-40%
8,O=C(Cn1ccc([N+](=O)[O-])n1)N1CCc2ccccc21,-2.32%
9,O=C(Nc1ccc2c(c1)OCO2)N1CCN(C/C=C/c2ccccc2)CC1,-15.4%
10,O=C(CCC(=O)N1CCSc2ccccc21)Nc1ccc(F)cc1,-4.12%
11,CCN(C1CCS(=O)(=O)C1)S(=O)(=O)c1cccs1 (stereo not drawn),14.8%
12,C#CCOCCOCCOCCNc1nc(N2CCN(C(=O)[C@H](CCC(=O)O)n3cc(C(N)CO)nn3)CC2)nc(N2CCN(C(=O)[C@H](Cc3ccc(O)cc3)n3cc(C(N)[C@H](C)CC)nn3)CC2)n1.Cl (stereo partly drawn),9.89%
13,CN(CC(=O)Nc1ccc(F)c(F)c1F)C(=O)c1ccc(-n2cncn2)c([N+](=O)[O-])c1,-40.6%
14,CCn1cc(CN2CCC(C(=O)Nc3ccc(Oc4ccccc4)nc3)CC2)cn1,-30.3%
15,Cc1cc(Br)ccc1NC(=O)c1ccco1,0.934%
16,O=C(CCc1ccccn1)N1CCCC(N2CCN(c3cccc(C(F)(F)F)c3)CC2)C1 (stereo not drawn),-68.2%
17,O=C(CSc1ccc2nnc(-c3cccnc3)n2n1)Nc1ccc(F)cc1F,-21.5%
18,CCCCn1nnc(NC(=O)c2ccc(-c3cccc(Cl)c3)o2)n1,-40.8%
19,O=[N+]([O-])c1ccc(S(=O)(=O)N(CC(O)CN2CCCCC2)c2ccccc2)cc1 (stereo not drawn),-80.9%
